Screening data deposited in PubChem by National Center for Advancing Translational Sciences (NCATS).
Compounds with a hit are over-represented: about 11% of the library has one in this group of screens.
AMA1 RON2 block = qHTS for Inhibitors of AMA1-RON; Towards Development of Antimalarial Drug Lead: Primary Screen. AlphaScreen AMA1-biotinylated RON2 peptide binding. AID 720542, 2013. Plasmodium falciparum AMA1 (3D7) - RON2 peptide interaction. 360,000 compounds, 0.2% hits. Potency, µM (highest dose often 58.2 µM), for inactives: at the highest dose activity change, negative = inhibition, most hits filed as inhibitors;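 also: 0% = vehicle wells and -100% = peptide control; nearly all actives have a fitted effect of over 45% in size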
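AMA1 (3D7) with his tag at 25 nM final met compounds first, then biotinylated RON2 peptide at 25 nM; detection used donor plus acceptor beads, 10 µg/mL apiece, read by AlphaScreen after 30 min at room temperature.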
AmpC detergent = qHTS Inhibitors of AmpC Beta-Lactamase (assay with detergent). AmpC hydrolysis of nitrocefin, absorbance 480 nm, 0.01% Triton. 370,000 compounds, 0.041% hits. Potency, µM (series often up to 114 µM), for inactives: top-dose activity change, negative = inhibition, hits mostly inhibitors. AID 485294, 2010;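 also: 0% = no-compound wells and -100% = no-enzyme wells; nearly all actives have a fitted effect of over 25% in size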
Target sequence (P00811 whole entry, looked up): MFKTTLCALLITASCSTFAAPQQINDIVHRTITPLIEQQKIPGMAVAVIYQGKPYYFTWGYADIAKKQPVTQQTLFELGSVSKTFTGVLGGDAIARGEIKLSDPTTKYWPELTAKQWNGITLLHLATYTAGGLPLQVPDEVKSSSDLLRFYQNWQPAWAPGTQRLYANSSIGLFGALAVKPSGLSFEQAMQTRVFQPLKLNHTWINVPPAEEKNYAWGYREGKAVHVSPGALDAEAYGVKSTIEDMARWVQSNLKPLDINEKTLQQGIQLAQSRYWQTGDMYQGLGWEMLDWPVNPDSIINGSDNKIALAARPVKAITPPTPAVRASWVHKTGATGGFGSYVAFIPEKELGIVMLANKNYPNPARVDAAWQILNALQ
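20 mM phosphate pH 7.0 + 0.01% (detergent screen) or 0.0001% Triton X-100; 5.3 nM AmpC reagent; cpd preinc 15 min RT; nitrocefin (800 uM stock) to start; A480 q20 s × 4 min; Activity was normalised to no-enzyme and no-compound control wells.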
AmpC inh no detg = qHTS Inhibitors of AmpC Beta-Lactamase (assay without detergent); P00811; AmpC nitrocefin hydrolysis, absorbance 480 nm, 0.0001% Triton; Potency, µM (highest dose often 57.1 µM), without a hit: at the top dose activity change, negative = inhibition, most hits filed as inhibitors; 330,000 compounds, 0.52% hits; AID 485341, 2010;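 also: plate controls were no compound for no effect and no enzyme for full effect; nearly all actives have a fitted effect of over 20% in size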
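20 mM phosphate pH 7.0 + 0.01% (detergent screen) or 0.0001% Triton X-100; 5.3 nM AmpC reagent; cpd preinc 15 min RT; nitrocefin (800 uM stock) to start; A480 q20 s × 4 min; Activity was normalised to no-enzyme and no-compound control wells.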
Pf growth 96h = Primary qHTS for delayed death inhibitors of the malarial parasite plastid, 96 hour incubation; Potency, µM (top dose mostly 28.7 µM), for inactives: top-dose activity change, negative = inhibition, usual class: inhibitors; P. falciparum luciferase reporter growth, 96 h; 320,000 compounds, 6.9% hits
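Compounds incubated with erythrocytes infected by luciferase-expressing P. falciparum (2% hematocrit, 0.05% parasitemia final) for 96 hours, 37 C in 5% CO2. Growth inhibition scored as decreased luciferase luminescence.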
Pf growth 48h = Primary qHTS for delayed death inhibitors of the malarial parasite plastid, 48 hour incubation. P. falciparum luciferase growth in erythrocytes, 48 h. Potency, µM (highest dose often 28.7 µM), inactives show at the top dose activity change, negative = inhibition, hits mostly inhibitors. 310,000 compounds, 5.9% hits. AID 504832, 2011
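Luminescence readout; reporter = integrated firefly luciferase in P. falciparum. RBC culture at 2% hematocrit, 0.1% parasitemia final, 37 C/5% CO2; decreased signal taken as growth inhibition.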
HCV inhibitor = qHTS Assay for Inhibitors of Hepatitis C Virus (HCV); Potency, µM (highest dose often 41.8 µM), for the others: top-dose activity change, negative = inhibition, most hits filed as inhibitors; Huh7.5.1 HCVcc-Cre infection, luciferase reporter, 44 h; AID 651820, 2012; 340,000 compounds, 3.4% hits
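Infectious HCV cell culture screen: compound-treated cells (1,000/well, pre-plated 4 h) are infected with HCVcc-Cre at roughly 0.5 moi and grown 44 h. Infection is quantified by luciferase signal after 15 min substrate incubation at room temperature.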
The depositor's hits bear a star; [ ] = another dose, or the depositor's remark. Calls follow the shape of the dose curve; as a rule, active = well fitted curve in the direction sought with a large enough effect; inconclusive = small, poorly fitted or top-dose-only effect, or another doubt; inactive = no such curve, though single readings can be large; an effect the other way counts as inactive or inconclusive. Unless noted, % is scaled to controls: 0 for no effect and ±100 for the full control effect; potency is read from the fitted curve at half-maximal effect.

Cc1ccc(C(=O)Nc2ccccn2)cc1S(=O)(=O)N1CCOCC1 was read as AMA1 RON2 block 40.7%, AmpC detergent 0.0%, AmpC inh no detg -4.5%, Pf growth 96h 0.0%, Pf growth 48h 22.4% and HCV inhibitor 9.7%.
For COc1cc2c(cc1NC(=O)CSc1nnc(COc3ccc(Cl)cc3)n1C)oc1ccccc12 the results were AMA1 RON2 block 7.1%, AmpC detergent 3.7%, AmpC inh no detg 36.3%, Pf growth 96h 2.4%, Pf growth 48h inconclusive and HCV inhibitor 6.31µM*.
CCn1c(SCC(=O)Nc2cc3oc4ccccc4c3cc2OC)nnc1-c1cccs1 was read as AMA1 RON2 block 4.5%, AmpC detergent -1.1%, AmpC inh no detg -22.9%, Pf growth 48h inconclusive and HCV inhibitor 10µM*.
For COC(=O)CNC(=O)c1cn(CC(C)C)c(=O)c2cc(OC)c(OC)cc12 the results were AMA1 RON2 block -2.3%, AmpC detergent -5.3%, AmpC inh no detg -8.1%, Pf growth 96h 179.2%, Pf growth 48h 0.0% and HCV inhibitor 12.8%.
COc1ccccc1CCC(=O)Nc1ccc(OC)c(S(=O)(=O)N2CCCCC2)c1 was read as AMA1 RON2 block -8.3%, AmpC detergent -1.5%, AmpC inh no detg -11.9%, Pf growth 96h inconclusive, Pf growth 48h inconclusive and HCV inhibitor 11.2µM*.
Screening COC(=O)c1ccc(N2CCc3ccccc32)c([N+](=O)[O-])c1 returned AMA1 RON2 block 12.6µM*, AmpC detergent -11.8%, AmpC inh no detg -23.8%, Pf growth 96h -7.8%, Pf growth 48h -2.8% and HCV inhibitor -25.0%.
For Cc1cccc(C)c1NC(=O)Cn1c(SCC(=O)NCc2ccccc2)nc2ccccc21 the results were AmpC detergent 1.3%.
`CSCCC(NS(=O)(=O)c1ccc2c(c1)oc(=O)n2C)C(=O)Nc1ccc(Cl)cc1` (centres undefined) gave AmpC detergent 1.0%.
For c1ccc(CN2CCOCCOCCOCC2)cc1 the results were AMA1 RON2 block 8.6%, AmpC detergent 7.6%, AmpC inh no detg 4.1%, Pf growth 96h 8.1%, Pf growth 48h -3.8% and HCV inhibitor 15.8%.
`COc1ccc(Cl)cc1NC(=O)NC(C)c1ccncc1` (centres undefined) gave AMA1 RON2 block 20.6%, AmpC detergent -9.3%, AmpC inh no detg -30.0%, Pf growth 96h inconclusive, Pf growth 48h inconclusive and HCV inhibitor 7.08µM*.
COc1ccc(Nc2oc(/C=C/c3ccc(OC)c(OC)c3)nc2C#N)cc1 was read as AmpC detergent -6.4%.
`CCOC(=O)/C=C/C(=O)Nc1ccccc1-c1ccccc1NC(=O)/C=C/C(=O)OCC` gave AMA1 RON2 block -8.7%[2.32 µM], AmpC detergent inconclusive, AmpC inh no detg -13.8%, Pf growth 96h inconclusive, Pf growth 48h 4.65µM* and HCV inhibitor 12.6µM*.
For Clc1ccc(CN(Cc2ccccc2)C(c2cccs2)c2nnnn2C2CCCC2)cc1 (centres undefined) the results were AMA1 RON2 block inconclusive, AmpC detergent 2.6%, Pf growth 96h inconclusive, Pf growth 48h 11.7µM* and HCV inhibitor -19.4%.
`Cc1ccc(C2=NN(C(=O)CCCC(=O)O)C(c3ccco3)C2)cc1` (centres undefined) gave AMA1 RON2 block -0.8%, AmpC detergent -0.8%, AmpC inh no detg -29.6%, Pf growth 96h 2.0%, Pf growth 48h inconclusive and HCV inhibitor 29.1%.
`COc1cc2ccccc2cc1C(=O)N1CCN(c2nc3c(F)cc(F)cc3s2)CC1` gave AmpC detergent 0.3%.
`CC(NS(=O)(=O)c1ccc(Br)cc1)C(c1cccs1)N1CCN(C)CC1` (centres undefined) gave AMA1 RON2 block -16.2%, AmpC detergent inconclusive, AmpC inh no detg 44.7µM*, Pf growth 96h inconclusive, Pf growth 48h -21.5% and HCV inhibitor inconclusive.
Screening CCc1nc(SCC(=O)NCc2ccc(F)cc2)c2c(=O)n(C)c(=O)n(C)c2n1 returned AMA1 RON2 block -3.6%, AmpC detergent inconclusive, AmpC inh no detg 2.51µM*, Pf growth 96h 32.2%, Pf growth 48h 5.1% and HCV inhibitor 2.5%.
Screening CCn1ccc2c(OCC(=O)Nc3ccc(C(C)=O)cc3)cccc2c1=O returned AmpC detergent 1.4%.
`CCOc1ccc(CCNC(=O)c2cc(=O)[nH]c3ccc(S(=O)(=O)N4CCCCC4C)cc23)cc1OCC` (centres undefined) gave AmpC detergent 4.4%.
Screening COc1ccccc1-c1sc2cc3c(cc2c1C#CC1(O)CCCCC1)OCO3 returned AMA1 RON2 block -2.8%, AmpC detergent 5.1%, AmpC inh no detg -22.3%, Pf growth 96h 4.65µM*, Pf growth 48h inconclusive and HCV inhibitor inconclusive.
C#CCSc1nsc(SCC#C)c1C#N was read as AMA1 RON2 block -10.8%, AmpC detergent 4.5%, AmpC inh no detg -43.2%, Pf growth 96h inconclusive, Pf growth 48h inconclusive and HCV inhibitor 11.2µM*.
Screening COc1cccc(CN(C(=O)c2ccc(C(C)(C)C)cc2)C2CCS(=O)(=O)C2)c1 (centres undefined) returned AmpC detergent -4.9%.
`O=C(CN1CCC(C(=O)c2ccc(F)cc2)CC1)Nc1ccc(F)cc1` gave AMA1 RON2 block -4.1%, AmpC detergent -1.5%, AmpC inh no detg 0.8%, Pf growth 96h inconclusive, Pf growth 48h inconclusive and HCV inhibitor 10µM*.
Screening Nc1nc(CN2CCN(Cc3ccccc3)CC2)nc(Nc2ccccc2)n1 returned AMA1 RON2 block inconclusive, AmpC detergent inconclusive, AmpC inh no detg 6.5%, Pf growth 96h 13.1µM*, Pf growth 48h inconclusive and HCV inhibitor -2.1%.
`Cc1cc(Nc2ccccc2)nn1C(=O)c1ccc(Cl)cc1` gave AMA1 RON2 block -14.0%, AmpC detergent 3.5%, AmpC inh no detg -11.3%, Pf growth 48h 31.0% and HCV inhibitor inconclusive.
